JMJD2A Tudor inh: inhibitors of human JMJD2A Tudor domain; O75164; AlphaScreen JMJD2A-Tudor / H3K4me3 peptide binding; Potency, µM (highest dose often 114 µM), for the others: at the top dose activity change, negative = inhibition, actives largely listed as inhibitors; hit rate 4.4% among 390,000; AID 504339; further: on the % scale 0 is the no-effect control and ±100 the full control effect; nearly all actives have a fitted effect of over 50% in size
HP1b binding inh: inhibitors of HP1-beta chromodomain binding to methylated histone tails | AlphaScreen HP1-beta / biotin-H3K9me3 peptide binding | P83916 | hit rate 0.56% among 390,000 | Potency, µM (top dose mostly 114 µM), inactives show top-dose activity change, negative = inhibition, usual class: inhibitors; further: nearly all actives have a fitted effect of over 70% in size
Target sequence (P83916 whole entry, looked up): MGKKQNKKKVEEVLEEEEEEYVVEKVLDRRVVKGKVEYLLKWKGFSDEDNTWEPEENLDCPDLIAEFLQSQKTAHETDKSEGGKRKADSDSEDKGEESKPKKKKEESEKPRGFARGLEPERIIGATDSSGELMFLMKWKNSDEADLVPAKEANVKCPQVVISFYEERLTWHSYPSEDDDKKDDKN
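AlphaScreen: HP1-beta (50 nM) preformed 30 min with biotin-H3(1-18)K9me3 peptide (50 nM) in PBS pH 7.4, 0.01% Tween-20. Compound added for 30 min at RT, then streptavidin donor/nickel chelate acceptor beads (10 ug/mL) for 30 min.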
L3MBTL1 inh: L3MBTL1 (human) inhibition. Q9Y468. AlphaScreen L3MBTL1–H3K9me1 peptide binding. Potency, µM (top dose mostly 57.1 µM), for the others: at the top dose activity, negative = inhibition, actives largely listed as inhibitors. hit rate 0.66% among 230,000; further: on the % scale 0 is the no-effect control and ±100 the full control effect; nearly all actives have a fitted effect of over 60% in size
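AlphaScreen assay: L3MBTL1 (50 nM final) was preincubated 30 min at room temperature with biotinylated H3(1-15)K9me1 peptide (75 nM final), then 30 min with library compounds; streptavidin donor and nickel chelate acceptor beads (10 ug/mL final) added, 30 min dark.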
PLK1 PBD block: inhibitors of human PLK1 polo-box domain binding; AID 720504; Potency, µM, without a hit: max response, negative = inhibition, usual class: inhibitors; P53350; hit rate 2.8% among 360,000; Plk1 PBD binding of FITC phosphopeptide, fluorescence polarization; further: series mostly up to about 57 µM; on the % scale 0 is the no-effect control and ±100 the full control effect; nearly all actives have a fitted effect of over 65% in size
BAZ2B inh: inhibitors of human BAZ2B bromodomain | Potency, µM (highest dose often 114 µM), for the others: top-dose activity change, negative = inhibition, usual class: inhibitors | Q9UIF8 | AID 504333 | hit rate 4.4% among 360,000 | AlphaScreen BAZ2B-H3K14Ac peptide displacement; further: on the % scale 0 is the no-effect control and ±100 the full control effect; nearly all actives have a fitted effect of over 60% in size
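Inhibition is scored as reduced AlphaScreen emission. The BAZ2B/b-H3(5-23)K14Ac complex (50 nM each) in PBS pH 7.4, 0.01% Tween-20 meets compound (up to 110 uM) for 30 min at RT before bead addition.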
VDR inhibitor: blocks the human vitamin D receptor. P11473. VDR-SRC2-3 peptide fluorescence polarization, 2 h. Potency, µM, inactives show max response, negative = inhibition, hits mostly inhibitors. hit rate 0.93% among 400,000; further: on the % scale 0 is the no-effect control and ±100 the full control effect
Target sequence (P11473 whole entry, looked up): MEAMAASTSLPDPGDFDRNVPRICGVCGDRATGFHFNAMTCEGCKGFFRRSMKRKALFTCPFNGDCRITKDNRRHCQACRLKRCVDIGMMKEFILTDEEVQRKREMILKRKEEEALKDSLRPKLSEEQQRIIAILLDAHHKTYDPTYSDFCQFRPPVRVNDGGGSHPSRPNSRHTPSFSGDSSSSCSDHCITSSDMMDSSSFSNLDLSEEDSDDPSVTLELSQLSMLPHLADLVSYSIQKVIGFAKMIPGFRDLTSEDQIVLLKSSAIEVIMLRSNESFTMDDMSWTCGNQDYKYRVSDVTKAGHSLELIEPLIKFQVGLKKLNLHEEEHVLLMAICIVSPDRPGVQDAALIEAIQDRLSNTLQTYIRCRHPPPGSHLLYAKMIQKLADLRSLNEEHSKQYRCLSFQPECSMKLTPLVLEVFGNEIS
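VDR–SRC2-3 interaction, FP format. Cmpds 23 nl via pintool, brief spin, 2 h ambient incubation.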
The depositor's hits bear a star; u = inconclusive; x = not tested or not shown; [ ] = dose if it differs, or a comment. Sampled rows, rich in hits. Any-hit rate of the full collection: about 6.9%. The call rests on the fitted dose curve; in most records, active means well fitted curve in the direction sought with a large enough effect; inconclusive means small, poorly fitted or top-dose-only effect, or another doubt; inactive means no such curve, though single readings can be large; an effect the other way counts as inactive or inconclusive. Potency means the concentration at half of the fitted maximal effect.

SMILES | JMJD2A Tudor inh | HP1b binding inh | L3MBTL1 inh | PLK1 PBD block | BAZ2B inh | VDR inhibitor
CCOC(=O)Cn1c(=O)n(CC2CCCO2)c2nc(-c3ccc(OCC)cc3)nc(C(N)=O)c21 (stereo unspecified) | 5% | 26%[57 µM] | x | x | 4% | 14%
Cn1cnc(C(=O)N2CCc3ccccc3C2)c1C(=O)N1CCc2ccccc2C1 | 16µM* | u | 4% | 21µM* | x | -17%
O=C(O)CCCN1C(=O)/C(=C\c2ccccc2OCc2ccccc2)SC1=S | 56µM* | u | x | 27µM* | 50µM* | -25%
Cc1ccc2oc(C(=O)N3CCN(Cc4ncccc4C)CC3)c(C)c2c1 | -32% | 30% | x | -1% | 0% | -12%
O=C1c2ccccc2C(=O)N1c1ncccc1O | -19% | x | x | x | x | x
OC(COCC1COc2ccccc2O1)CN1CCCCC1 (stereo unspecified) | -25% | 2% | -2% | 30µM* | -2% | -9%
CC(=O)c1cccc(NC(=O)CN2CCN(Cc3ccccc3)CC2)c1 | 0.79µM* | u | -8% | -4% | u | -23%
O=C(COc1ccccc1)NNC(=S)NC(=O)c1ccccc1 | 18µM* | 5% | 2% | u | x | 15%
COc1ccc(-c2noc(N3CCC(C(=O)N4CCN(c5cccc(OC)c5)CC4)CC3)n2)cc1 | -18% | 15%[57 µM] | x | x | -19% | 8%
Cc1ccc(Cn2c(C(=O)O)c(CNCc3cccs3)c3ccc(C)cc32)cc1 | -28% | 5% | x | x | -35% | 18%
CO/N=C(\C(=O)O)c1csc(NN=C(C)C)n1 | 22µM* | u | -6% | -4% | -19% | -12%
C[C@H](CO)N1C[C@H](C)[C@H](CN(C)S(C)(=O)=O)OCc2cnnn2CCCC1=O | x | x | x | 3% | x | x
COc1ccc(OCC(=O)N(C)Cc2ccccc2)cc1 | -17% | 40% | -3% | -7% | 3% | 3%
C(=C\c1ccccc1)/C=N/Nc1nncc(-c2ccccc2)n1 | x | x | 6% | x | -31% | x
Cc1cc(C)n(-c2nc(C)nc(N)n2)n1 | -14%[11.4 µM] | -7% | 0%[11.4 µM] | 12µM* | 1% | -7%
Nc1cc(=O)[nH]c(SCC(=O)Nc2ncc(C(F)(F)F)cc2Cl)n1 | 4% | 20% | -1% | -2% | -21% | -1%
COc1ccc(S(=O)(=O)N2CCOCC2)cc1NC(=O)CSc1nnc(C2CC2)n1C | -3% | 40% | -2% | -18% | x | 16%
C/C=C/c1ccc(OCCCNC)c(OC)c1 | 1.1µM* | u | x | -1% | 50µM* | 7%
CN(C)c1ccc(C(CNS(=O)(=O)c2ccc(Cl)cc2)N2CCCC2)cc1 (stereo unspecified) | 50µM* | u | x | x | 32µM* | 6%
CCN(CC)CCOc1ccccc1OC | 1.3µM* | u | x | 5% | -35% | 0%
COc1ccc(Cl)cc1NC(=O)C(C)N1CCN(C/C=C/c2ccccc2)CC1 (stereo unspecified) | 3.5µM* | 13µM* | x | -7% | 50µM* | -19%
O=C(Nc1cccc(S(=O)(=O)NC2=NCCCCC2)c1)C1COc2ccccc2O1 (stereo unspecified) | u | -16% | 0% | -22% | 56µM* | 17%
O=C(CCBr)Nc1cccc2cccnc12 | 79µM* | 7% | x | x | x | -6%
O=C(NCc1cccnc1)c1cccn1-c1ncc(C(F)(F)F)cc1Cl | u | -19% | -8% | 30µM* | -8% | u
CCOc1ccccc1CN1CCN(S(=O)(=O)c2ccccc2)CC1 | -7% | 64% | x | x | 8% | 4%
SMILES | JMJD2A Tudor inh | HP1b binding inh | L3MBTL1 inh | PLK1 PBD block | BAZ2B inh | VDR inhibitor
Cc1cc2n(n1)SC(Nc1ccc(F)cc1)N2 (stereo unspecified) | 20µM* | -12% | -1% | 0% | 2% | -5%
CC1=NN(c2nc(-c3ccc(C)cc3)cs2)C(=O)C1N=Nc1ccccc1O (stereo unspecified) | u | 2% | 12% | -23% | u | 14%
N#CN=c1snc(-c2ccccc2Cl)n1-c1ccccc1Cl | -9%[57.1 µM] | 5%[57 µM] | x | x | x | -11%
C=CCc1ccc(OCCCOc2ccc(C)cc2OC)c(OC)c1 | -6%[11.4 µM] | 41% | x | -13% | 59% | -2%
CCOc1ccc(C2C3=C(CC(C)(C)CC3=O)N(CCCOC)C3=C2C(=O)CC(C)(C)C3)cc1OC | x | x | x | -4% | x | x
CCOC(=O)c1c(NC(=O)C(C)Sc2cn(CCNC(=O)c3ccccc3OC)c3ccccc23)sc2c1CCC2 (stereo unspecified) | -31% | 3% | x | x | 8.9µM* | 3%
COC(=O)Cn1c(CCC(=O)O)ccc1-c1ccccc1 | -18% | 41% | x | -14% | -36% | -3%
COc1cc2ccccc2cc1C(=O)Nc1ccc2oc(-c3cccc(C)c3)nc2c1 | -10% | 17% | x | x | 0% | -15%
N#CC1=C(N)OC2=C(C(=O)CC(c3ccccc3)C2)C1c1ccc2c(c1)OCO2 (stereo unspecified) | -23% | 2% | -5% | 5% | u | u
Cc1ccc(-c2nc3c4ccccc4ccn3c2CN2CCCCC2)cc1 | u | 2% | -4% | -8% | 50µM* | 0%
O=C(c1ccc(NS(=O)(=O)c2ccc(F)cc2)cc1)N1CCN(c2ccccc2O)CC1 | -20% | 9% | x | -3% | -23% | 0%
CCOC(=O)C1CCCN(C(=O)c2ccc(NC(=O)c3nsc4ccccc34)cc2)C1 (stereo unspecified) | -21% | 18%[57 µM] | x | x | -4% | 5%
COCCN1C(=O)C(=O)/C(=C(/O)c2ccc3c(c2)OCCO3)C1c1ccc(C(=O)OC)cc1 (stereo unspecified) | 45µM* | -8% | 2% | -9% | u | -17%
Cc1cccc(OC(=O)c2cncc(Br)c2)c1 | 36% | 23% | x | 27µM* | 30% | -16%
CC(C)N=C(NS(=O)(=O)c1ccc(Br)cc1)c1ccc(Cl)cc1 | -13% | 30% | 3% | 9% | 8% | 1%
Cc1[nH]c(=S)[nH]c(=O)c1Cc1ccccc1 | -23% | 36% | 1% | -5% | 2% | 23%
COc1cc([N+](=O)[O-])c2ncccc2c1 | -19% | 24% | x | x | x | 11%
COc1ccc(N/C(=C(/C(Cl)=C(Cl)Cl)[N+](=O)[O-])n2nnc3ccccc32)cc1 | x | x | x | x | 50µM* | x
Cc1ccccc1NS(=O)(=O)c1ccc2[nH]c3c(c2c1)CCCCC3 | 45µM* | -33% | x | x | -29%[57.1 µM] | 4%
CCCCN(Cc1ccco1)S(=O)(=O)c1ccc(-c2ccc(=O)[nH]n2)s1 | u | -5% | x | 24µM* | -24% | -16%
CC(C)(C)S(=O)(=O)c1cnc(-c2cnccn2)nc1N | -3% | 26% | x | -3% | 27% | 5%
C=CCn1c(-c2ccccc2)n[nH]c1=S | u | -12% | 36% | 8.4µM* | 46% | -10%
CC1=NNC(=O)C1C(c1ccc(Cl)cc1)C(C#N)C#N (stereo unspecified) | -21% | 17% | -3% | 21µM* | -13% | 79µM*
CCOc1ccc(CNC(=O)C2CCCN(c3nn4cc(-c5ccc(OC)cc5)nc4s3)C2)cc1 (stereo unspecified) | -32% | -2% | x | x | -12% | 6%

Screening data from PubChem BioAssay.
